The source made the active and inactive calls.
Legend:
[1] = E. coli DRC41 culture turbidity changes, primary screen, E. coli filamentation inducer project, strain DRC41, OD650, 48 h (AID 1152);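 further: E. coli MC1000 strain DRC41 lacking acrAB efflux pump and sulA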; details: E. coli DRC41 (acrAB sulA), higher = more signal, called active from +8 up or from −8 down
[2] = small-molecule binders of probe aLefty1, primary screen, biochemical, small-molecule microarray, 635/667 nm fluorescence (AID 1153); details: higher = more signal;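 further: score merges spot fluorescence with signal-to-noise ratio from the scanned slide images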
[3] = PSAC antagonists in infected red cells, primary screen, cell-based, P. falciparum Indochina, OD700, 1 h (AID 1154); details: P. falciparum Indochina infected RBC osmotic lysis, higher = more signal, called active from +8 up or from −8 down
[4] = PSAC antagonists in infected red cells, primary screen, cell-based, P. falciparum Indochina, OD700, 2 h (AID 1155);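 further: lysis reports solute entry through the parasite surface anion channel PSAC; channel blockers reduce lysis of infected cells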; details: P. falciparum Indochina infected erythrocytes, osmotic lysis OD700; higher = more signal, called active from +8 up or from −8 down
[5] = osmotic lysis modulators in infected erythrocytes, primary screen, PSAC antagonist project, cell-based, P. falciparum Indochina, OD700, 3 h (AID 1156); details: higher = more signal, called active from +8 up or from −8 down
[6] = PSAC antagonists in infected red cells, primary screen, cell-based, P. falciparum Indochina, OD700, 18 h (AID 1157); details: P. falciparum Indochina infected erythrocytes, osmotic lysis OD700, 18 h; higher = more signal, called active from +8 up or from −8 down
[7] = modulators of S6 phosphorylation in cells, primary screen, cell-based, A549, cytoblot, luminescence, serum-stimulated (AID 1158); details: A549 phospho-S6 cytoblot, 5 h, higher = more signal;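 further: serum-stimulated A549 lung adenocarcinoma cells; signal is phosphorylated S6 detected by cytoblot immunostaining with HRP secondary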
[8] = molecular target: NADPH oxidase 2 (Homo sapiens) (UniProt P04839); test: NOX2-dependent H2O2 signal modulators, primary screen, NOX inhibitor project, cell-based, HEK293-NOX2, PMA-stimulated, Amplex Red fluorescence (AID 1159); details: 45 min, higher = more signal, called active from +8 up or from −8 down; further: test concentration not given here
Sequence of NADPH oxidase 2 (Homo sapiens) (P04839 whole entry, looked up): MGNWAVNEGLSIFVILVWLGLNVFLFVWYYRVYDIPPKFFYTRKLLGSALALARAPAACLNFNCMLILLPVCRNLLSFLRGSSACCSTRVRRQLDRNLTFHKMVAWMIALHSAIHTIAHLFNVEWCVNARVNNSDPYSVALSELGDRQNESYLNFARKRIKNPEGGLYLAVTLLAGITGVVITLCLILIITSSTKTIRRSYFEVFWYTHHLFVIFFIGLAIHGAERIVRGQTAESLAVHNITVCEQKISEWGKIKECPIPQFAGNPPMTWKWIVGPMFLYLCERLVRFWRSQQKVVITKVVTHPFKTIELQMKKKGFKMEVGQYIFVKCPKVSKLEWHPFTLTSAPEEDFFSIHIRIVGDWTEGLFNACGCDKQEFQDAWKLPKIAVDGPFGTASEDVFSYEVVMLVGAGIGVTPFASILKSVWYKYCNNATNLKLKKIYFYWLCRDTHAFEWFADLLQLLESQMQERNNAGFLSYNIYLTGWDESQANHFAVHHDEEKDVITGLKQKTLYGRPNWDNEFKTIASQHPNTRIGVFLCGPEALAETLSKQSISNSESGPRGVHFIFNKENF

[9] = molecular target: NADPH oxidase 4 (Homo sapiens) (UniProt Q9NPH5); test: NOX4-dependent H2O2 signal modulators, primary screen, NOX inhibitor project, cell-based, HEK293-NOX4, tetracycline-induced, Amplex Red fluorescence (AID 1160); details: 45 min, higher = more signal, called active from +8 up or from −8 down
Sequence of NADPH oxidase 4 (Homo sapiens) (Q9NPH5 whole entry, looked up): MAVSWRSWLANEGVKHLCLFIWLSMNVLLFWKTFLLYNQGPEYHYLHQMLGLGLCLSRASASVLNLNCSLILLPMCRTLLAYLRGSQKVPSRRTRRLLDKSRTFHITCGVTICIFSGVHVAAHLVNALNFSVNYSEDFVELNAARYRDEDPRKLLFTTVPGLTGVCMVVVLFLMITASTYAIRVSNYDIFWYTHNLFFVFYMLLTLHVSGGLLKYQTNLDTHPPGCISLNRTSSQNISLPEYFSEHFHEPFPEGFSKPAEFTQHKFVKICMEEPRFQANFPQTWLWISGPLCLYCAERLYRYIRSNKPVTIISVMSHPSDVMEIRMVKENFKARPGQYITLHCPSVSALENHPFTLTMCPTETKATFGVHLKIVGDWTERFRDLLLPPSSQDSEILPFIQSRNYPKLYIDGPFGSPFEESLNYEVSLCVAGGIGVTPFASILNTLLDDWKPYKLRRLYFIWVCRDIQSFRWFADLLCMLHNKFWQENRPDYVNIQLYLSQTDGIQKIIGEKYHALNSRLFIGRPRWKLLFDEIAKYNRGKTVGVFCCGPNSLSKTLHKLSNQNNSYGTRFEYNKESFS

[10] = molecular target: NADPH oxidase 5 (Homo sapiens) (UniProt Q96PH1); test: NOX5-dependent H2O2 signal modulators, primary screen, NOX inhibitor project, cell-based, HEK293-NOX5, Amplex Red fluorescence (AID 1161); details: HEK293-NOX5, ionomycin, 45 min, higher = more signal
Sequence of NADPH oxidase 5 (Homo sapiens) (Q96PH1 whole entry, looked up): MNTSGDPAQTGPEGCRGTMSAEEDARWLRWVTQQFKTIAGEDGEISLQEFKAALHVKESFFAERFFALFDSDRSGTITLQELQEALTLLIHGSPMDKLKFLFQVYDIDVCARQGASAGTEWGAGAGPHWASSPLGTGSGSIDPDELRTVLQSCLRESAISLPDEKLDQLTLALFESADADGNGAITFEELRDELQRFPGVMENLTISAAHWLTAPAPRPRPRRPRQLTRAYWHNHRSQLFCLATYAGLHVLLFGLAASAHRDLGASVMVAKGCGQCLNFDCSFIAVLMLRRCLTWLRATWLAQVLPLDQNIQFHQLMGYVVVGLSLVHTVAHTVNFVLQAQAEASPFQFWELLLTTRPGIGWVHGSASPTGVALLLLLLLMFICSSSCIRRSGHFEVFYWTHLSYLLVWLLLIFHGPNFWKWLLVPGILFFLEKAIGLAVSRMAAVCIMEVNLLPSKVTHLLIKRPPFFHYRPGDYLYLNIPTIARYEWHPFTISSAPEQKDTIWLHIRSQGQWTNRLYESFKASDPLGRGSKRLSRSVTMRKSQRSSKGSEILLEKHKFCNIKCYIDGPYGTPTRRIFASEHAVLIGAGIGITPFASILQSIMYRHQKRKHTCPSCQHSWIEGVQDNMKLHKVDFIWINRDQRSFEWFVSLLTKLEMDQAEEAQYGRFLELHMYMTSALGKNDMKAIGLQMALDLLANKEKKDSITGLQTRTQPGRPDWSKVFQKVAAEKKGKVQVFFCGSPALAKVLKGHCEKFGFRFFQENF

SMILES	z-score [1]	composite z-score [2]	z-score [3]	z-score [4]	z-score [5]	z-score [6]	z-score [7]	z-score [8]	z-score [9]	z-score [10]
COCCCNC(=O)[C@@H]1c2ccccc2C(=O)N(C(C)C)[C@H]1c1ccc(CO)cc1	-0.476 (inactive)	0.142	0.178 (inactive)	0.211 (inactive)	-0.172 (inactive)	0.206 (inactive)	0.219	0.161 (inactive)	-0.904 (inactive)	-0.51
CCOC(=O)C1=CC[C@@H](c2ccccc2)N(S(=O)(=O)c2ccc(C)cc2)[C@H]1c1ccccc1	-1.11 (inactive)	0.155	1.97 (inactive)	0.945 (inactive)	0.369 (inactive)	0.24 (inactive)	-0.685	0.18 (inactive)	-0.464 (inactive)	1.75
CC(C)N1CC=CC23O[C@@H]4C=CCCOC(=O)C4[C@H]2C(=O)N(CCCO)[C@@H]3C1=O (stereo not given in full)	2.91 (inactive)	0.0656	-0.0633 (inactive)	-0.706 (inactive)	1.3 (inactive)	-0.646 (inactive)	0.842	-1.67 (inactive)	-2.17 (inactive)	-2.78
C=CCN1C(=O)[C@]2(CCC(=O)OC(C)(C)C)N=C(c3ccc(OCCCO)cc3)O[C@@H]2c2ccccc21	0.736 (inactive)	0.576	34.1 (active)	32.3 (active)	2.29 (inactive)	12.1 (active)	0.708	-2.67 (inactive)	0.56 (inactive)	-0.299
COCCOC(=O)N1C(=O)[C@@]2(c3ccccc31)[C@H](c1ccc(O)cc1)N1[C@H](c3ccccc3)[C@H](c3ccccc3)OC(=O)[C@H]1[C@@H]2C(=O)N1CCN(c2ncccn2)CC1	0.381 (inactive)	0.412	1.4 (inactive)	0.622 (inactive)	0.113 (inactive)	0.431 (inactive)	0.174	0.964 (inactive)	0.386 (inactive)	1.08
C=CC[C@@]1(C(=O)NCCCOC)N=C(c2ccc(OCCCO)cc2)O[C@@H]1c1ccccc1N=[N+]=[N-]	1.37 (inactive)	0.545	30.7 (active)	29.4 (active)	1.93 (inactive)	2.16 (inactive)	-0.217	-3.32 (inactive)	-0.66 (inactive)	-1.64
C=C(/C(=C/C[C@H](OC(=O)c1ccncc1)c1ccc(CO)o1)c1cnc2ccccc2c1)C(C)C	-0.833 (inactive)	0.0844	6.75 (inactive)	1.37 (inactive)	1.47 (inactive)	0.528 (inactive)	-0.702	1.42 (inactive)	0.0654 (inactive)	-0.415
O=C1N(Cc2ccccc2)c2ccccc2C[C@]12N=C(c1ccc(OCCCO)cc1)O[C@@H]2c1ccccc1	-0.522 (inactive)	-0.0968	24.8 (active)	15.7 (active)	1.41 (inactive)	2.71 (inactive)	-0.027	-0.73 (inactive)	0.472 (inactive)	0.0935
O=C1NC(=O)C2C1C=CC(C(O)c1ccco1)N2Nc1ccc(Cl)cc1Cl (stereo not given)	-2.27 (inactive)	-0.0984	5.52 (inactive)	1.31 (inactive)	0.331 (inactive)	1.2 (inactive)	-0.992	-0.767 (inactive)	-5.58 (inactive)	-4.22
CCCCC(O)C1C=CC2C(=O)N(C)C(=O)C2N1N(c1ccccc1)c1ccccc1 (stereo not given)	-2.15 (inactive)	0.475	3.81 (inactive)	1 (inactive)	1.3 (inactive)	0.951 (inactive)	-1.05	-0.334 (inactive)	-1.98 (inactive)	-0.376
O=C1OCCC=C[C@H]2OC34C=CCN(Cn5nnc6ccccc65)C(=O)[C@H]3N(CCCO)C(=O)[C@@H]4C12 (stereo not given in full)	1.24 (inactive)	-0.321	0.502 (inactive)	-1.23 (inactive)	1.65 (inactive)	-1.32 (inactive)	0.601	0.813 (inactive)	-0.341 (inactive)	-1.35
CCCCCC1=C2CNC(C)(C(=O)OC)C=C2C(C)C1=O (stereo not given)	-1.81 (inactive)	-0.0236	0.585 (inactive)	0.0544 (inactive)	0.777 (inactive)	0.373 (inactive)	-0.628	0.116 (inactive)	-2.6 (inactive)	-3.07
CC(C)C(CO)N1C(=O)[C@@H]2[C@H]3C(=O)OCC=C[C@H]3OC23C=CCN(c2ccc(Cl)cc2)C(=O)[C@@H]13 (stereo not given in full)	0.284 (inactive)	-0.0642	0.0695 (inactive)	0.406 (inactive)	1.06 (inactive)	0.035 (inactive)	-0.4	1.1 (inactive)	0.164 (inactive)	1.78
COC(=O)[C@@]1(Cc2ccc(F)cc2)[C@H]2c3cc(C(=O)N(C)C)n(CCc4ccc(OC)c(Br)c4)c3C[C@H]2CN1C(=O)c1ccccc1	-1.75 (inactive)	1.32	1.89 (inactive)	-1.04 (inactive)	0.746 (inactive)	-1.96 (inactive)	1.24	-3.62 (inactive)	-3.99 (inactive)	-4.26
C=CCC(OC(C)=O)[C@@H]1[C@@H](N(Cc2cccc3ccccc23)C(=O)Cc2ccc(F)cc2)c2cc(OCCCO)ccc2N1C(=O)c1ccc2ccccc2c1 (stereo not given in full)	0.978 (inactive)	0.23	1.06 (inactive)	0.479 (inactive)	0.51 (inactive)	0.484 (inactive)	0.336	-1.5 (inactive)	0.344 (inactive)	0.453
Cc1cc(C)c(C(O)C2C=CC3C(=O)N(c4ccccc4)C(=O)C3N2Nc2ccccc2F)c(C)c1 (stereo not given)	-1.56 (inactive)	-0.0111	1.33 (inactive)	1.35 (inactive)	-0.167 (inactive)	1.32 (inactive)	-0.855	-0.611 (inactive)	-0.918 (inactive)	-0.344
CCCC1(C(=O)OC)C=C2C(=C(C)C(=O)C2C)CN1 (stereo not given)	-1.8 (inactive)	0.193	-0.0775 (inactive)	-0.0273 (inactive)	-0.0148 (inactive)	0.274 (inactive)	-0.386	0.43 (inactive)	-1.28 (inactive)	-2.88
NC(=O)[C@H]1[C@@H]2C(=O)O[C@@H](c3ccccc3)[C@@H](c3ccccc3)N2[C@@H](c2ccc(OCCO)cc2)[C@]12C(=O)Nc1ccc(C#CCCO)cc12	-0.628 (inactive)	0.0753	6.95 (inactive)	1.05 (inactive)	-1.02 (inactive)	0.466 (inactive)	-0.671	2.03 (inactive)	1.03 (inactive)	1.13
CCCC=C(CCC)[C@@H](NS(=O)(=O)c1ccc(C(F)(F)F)cc1)c1ccccc1	-2.49 (inactive)	0.379	0.669 (inactive)	0.546 (inactive)	0.248 (inactive)	0.567 (inactive)	-0.286	-0.832 (inactive)	-1.74 (inactive)	2.42
O=C1CS(=O)(=O)C(c2cccc([N+](=O)[O-])c2)N1c1ccccc1 (stereo not given)	2.48 (inactive)	0.683	-0.625 (inactive)	-1.38 (inactive)	-0.903 (inactive)	-1.68 (inactive)	1.93	0.227 (inactive)	0.38 (inactive)	1.79
CCCCC(CC)C(O)C1C=CC2C(=O)N(c3ccccc3)C(=O)C2N1Nc1ccccc1F (stereo not given)	0.351 (inactive)	-0.0576	0.741 (inactive)	-0.686 (inactive)	-0.42 (inactive)	-1.57 (inactive)	0.434	-0.157 (inactive)	0.143 (inactive)	1.01
COc1ccc([Si](C)(C)[C@@H]2[C@@H](CC(=O)N3CCC[C@H]3CO)O[C@]3(C(=O)N(Cc4cccc(N5C(=O)COc6ccccc65)c4)c4ccccc43)[C@H]2C)cc1	-0.194 (inactive)	0.0005	3.76 (inactive)	1.41 (inactive)	-1.47 (inactive)	0.646 (inactive)	0.324	2.66 (inactive)	1.74 (inactive)	4.12
O=c1cccc(-c2ccc([N+](=O)[O-])cc2)o1	0.609 (inactive)	-0.241	0.687 (inactive)	-0.129 (inactive)	0.0448 (inactive)	-1.08 (inactive)	0.248	0.304 (inactive)	0.542 (inactive)	0.0589
[N-]=[N+]=Nc1ccccc1C[C@]1(C(=O)N2CCOCC2)COC(c2ccc(OCCCO)cc2)=N1	1.59 (inactive)	0.401	24.6 (active)	7.83 (inactive)	1.52 (inactive)	-0.779 (inactive)	0.779	-3.84 (inactive)	-0.00663 (inactive)	-1.73
COCCOC(=O)N1C(=O)[C@@]2(c3ccccc31)[C@H](C(=O)NC[C@H](O)c1ccccc1)[C@H]1C(=O)O[C@H](c3ccccc3)[C@H](c3ccccc3)N1[C@@H]2c1ccc(O)cc1	0.503 (inactive)	-0.671	1.89 (inactive)	0.74 (inactive)	-0.0724 (inactive)	0.786 (inactive)	0.315	1.22 (inactive)	0.4 (inactive)	0.855
CO[C@H]1O[C@H](CO)[C@@H](OC(=O)Nc2ccc(Br)cc2)[C@@H]2OC(=O)[C@@H](Cc3ccccc3)C/C=C/C[C@H](Cc3ccccc3)C(=O)O[C@@H]12	0.931 (inactive)	0.057	3.36 (inactive)	0.956 (inactive)	-1.12 (inactive)	1.35 (inactive)	0.311	0.647 (inactive)	0.263 (inactive)	0.0979

From PubChem BioAssay
